Assay results published in PubChem BioAssay (NCATS).
“And” between values parts separate entries of the source, which are not always exact repeats. Equal values may be shown once. Inconclusive results are not listed. The source made the active and inactive calls. Calls come from the whole dose curve; as a rule, active = well fitted curve in the direction sought with a large enough effect; inconclusive = small, poorly fitted or top-dose-only effect, or another doubt; inactive = no such curve, though single readings can be large; an effect the other way counts as inactive or inconclusive.

Tests used:
[1] = Viability qHTS for spleen associated tyrosine kinase inhibitor (SYKi) naive MV4-11 cells (AID 1963823); note: nearly all actives have a fitted effect of over 40% in size; note: potency is the fitted concentration of half-maximal effect
Method in brief: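 Seeding of 500 SYKi-naive MV4-11 cells per well onto pre-dispensed compounds preceded a 72 hr incubation at 37 C. Luminescent CellTiter-Glo signal, read after 10 min at room temperature, reflected viable cells.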

[2] = Viability qHTS for spleen associated tyrosine kinase inhibitor (SYKi) drug resistant MV4-11 cells (AID 1963824); note: nearly all actives have a fitted effect of over 35% in size; note: potency is the fitted concentration of half-maximal effect
Method in brief: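 CellTiter-Glo luminescence, read 10 min after reagent addition, reports viability after a 72 hr compound exposure. Cells are an MV4-11 line made resistant to SYK inhibition, seeded at 500 per well onto compound-containing plates.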

[3] = Quantitative highthroughput screen to assess conditional lethalithy of P12 Ichikawa cells grown in RPMI1640 with untreated serum (RPMI+s) (AID 1963881); settings: Potency: viability;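 note: series mostly up to about 46 µM; 100% = DMSO wells and 0% = empty wells without cells; nearly all actives have a fitted effect of over 35% in size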
Method in brief: (§1)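 Each medium arm—HPLM with 10% dialyzed FBS, or RPMI1640 with 5 mM glucose and 10% untreated or dialyzed FBS—was screened against an 11-point, 3-fold compound titration for 48 h at 37 °C, with CellTiter-Glo luminescence as endpoint.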

[4] = Quantitative highthroughput screen to assess conditional lethalithy of SEM cells grown in RPMI1640 with unreated serum (RPMI+s) (AID 1963883); note: nearly all actives have a fitted effect of over 35% in size; note: potency is the fitted concentration of half-maximal effect;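 for Viability: 100% = DMSO wells and 0% = empty wells without cells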
Method in brief: as §1

[5] = Cellular viability qHTS for adrenocortical cancer (ACC) cell line SW-13 (AID 1963989); settings: SW-13 ACC cells viability, CellTiter-Glo, 48 h; activity (max response): active compounds read low; note: nearly all actives have a fitted effect of over 65% in size; note: potency is the fitted concentration of half-maximal effect;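 for activity (max response): cells grown in serum-free medium with ITS supplement; % is set by controls: 0 for no effect and ±100 for the full control effect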
Method in brief: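 Compound titrations (up to 46 uM final, in DMSO) were applied to SW-13 cells for 48 h at 37C/5% CO2. Reading used CellTiter-Glo after 20 min at room temperature; fitted curves yielded IC50 and efficacy.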

[6] = Cellular viability qHTS for adrenocortical cancer (ACC) cell line NCI-H295R (AID 1963990); note: nearly all actives have a fitted effect of over 60% in size; note: potency is the fitted concentration of half-maximal effect
Method in brief: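 Readout: CellTiter-Glo luminescence, 20 min RT. Exposure: 48 h, 37C/5% CO2. Cells: NCI-H295R, ITS-DMEM serum-free. Range: up to 46 uM. Analysis: 4PL fit, IC50 plus efficacy.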

[7] = Quantitative highthroughput screen to assess conditional lethalithy of P12 Ichikawa cells grown in Human Plasma-Like Medium with dialyzed fetal bovine serum (HPLM+ds) (AID 1963879); settings: Potency: viability; note: nearly all actives have a fitted effect of over 35% in size; note: potency is the fitted concentration of half-maximal effect; for Viability: series mostly up to about 46 µM
Method in brief: as §1

[8] = Quantitative highthroughput screen to assess conditional lethalithy of P12 Ichikawa cells grown in RPMI1640 with dialyzed fetal bovine serum (RPMI+ds) (AID 1963880); settings: Potency: P12-Ichikawa viability; note: nearly all actives have a fitted effect of over 35% in size; note: potency is the fitted concentration of half-maximal effect;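 for Viability: 100% = DMSO wells and 0% = empty wells on each plate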
Method in brief: as §1

[9] = Quantitative highthroughput screen to assess conditional lethalithy of SEM cells grown in RPMI1640 with dialyzed fetal bovine serum (RPMI+ds) (AID 1963884)
Method in brief: as §1

[10] = Quantitative highthroughput screen to assess conditional lethalithy of SEM cells grown in Human Plasma-Like Medium with dialyzed fetal bovine serum (HPLM+ds) (AID 1963882)
Method in brief: as §1

O=C(O)c1nn(Cc2ccc(Cl)cc2Cl)c2ccccc12
inactive: Potency [1] | Potency [2] | Potency [3] | Potency [4] | activity (max response) [5] 8.06% and -12.7% | Potency [6]

COC[C@H]1OC(=O)c2coc3c2[C@@]1(C)C1=C(C3=O)[C@@H]2CC[C@H](O)[C@@]2(C)C[C@H]1OC(C)=O
inactive: activity (max response) [5] -16.1%
active: Potency [1] 1.66 µM | Potency [2] 1.66 µM

[N-]=[N+]=CC(=O)OC[C@H](N)C(=O)O
inactive: Potency [1] | Potency [2] | activity (max response) [5] -8.61% | Potency [6]

CC(C)C[C@H](CN)CC(=O)O
inactive: Potency [1] | Potency [2] | Potency [7] | Potency [8] | activity (max response) [5] 8.17%

C[C@]12CC[C@@H]3c4ccc(OC(=O)N(CCCl)CCCl)cc4CC[C@H]3[C@@H]1CC[C@@H]2OP(=O)(O)O
inactive: Potency [1] | Potency [2] | Potency [8] | Potency [6]
active: Potency [4] 14.8 µM

O=C(CCl)c1ccc(Cl)cc1Cl
inactive: Potency [1] | Potency [2] | activity (max response) [5] -3.67%

CCN1CCN(C(=O)Cc2ccc(Nc3ncc(F)c(Nc4ccc(C(=O)Nc5ccccc5Cl)cc4)n3)cc2)CC1
active: Potency [1] 0.468 µM | Potency [2] 0.525 µM | Potency [4] 5.9 µM | Potency [6] 3.55 µM

C=C(C)[C@H]1Cc2c(ccc3c2O[C@@H]2COc4cc(OC)c(OC)cc4[C@@H]2C3=O)O1
active: Potency [1] 0.0376 µM | Potency [2] 0.0376 µM | Potency [7] 3.72 µM | Potency [8] 4.69 µM | Potency [9] 3.72 µM | Potency [5] 0.0116 µM | Potency [6] 0.103 µM

c1ccc2c(c1)Nc1ccccc1S2
inactive: Potency [1] | Potency [2] | activity (max response) [5] -23.4%

CC1(C)CC(O)CC(C)(C)N1O
inactive: Potency [1] | Potency [2] | activity (max response) [5] -2.2%

COc1ccc2c3c1O[C@H]1[C@@H](O)C=C[C@H]4[C@@H](C2)N(C)CC[C@@]341
active: Potency [1] 37.8 µM | Potency [2] 30 µM | Potency [5] 14.1 µM | Potency [6] 10 µM

CCOP(=O)(OCC)C(C)NC(=O)N(CCCl)N=O (stereo not given)
active: Potency [2] 16.6 µM
inactive: Potency [1] | Potency [7] | Potency [8] | Potency [10] | activity (max response) [5] 3.2% | Potency [6]

CCOP(=S)(OCC)Oc1cc(C)nc(C(C)C)n1
inactive: Potency [1] | Potency [2] | activity (max response) [5] 8.98% | Potency [6]

COc1ccc(N(C(=O)Oc2c(C)cccc2C)c2ccnc(Nc3ccc(N4CCN(C)CC4)cc3)n2)c(OC)c1
active: Potency [1] 1.48 µM | Potency [2] 1.16 µM and 2.35 µM | Potency [5] 8.91 µM | Potency [6] 12.6 µM
inactive: Potency [7]

O=C(O)CCCc1ccc(N(CCCl)CCCl)cc1
active: Potency [4] 23.5 µM
inactive: Potency [1] | Potency [2] | activity (max response) [5] 1.67% and -8.76% | Potency [6]

CCC(C(N)=O)N1CCCC1=O (stereo not given)
inactive: Potency [1] | Potency [2] | activity (max response) [5] -1.47%

COc1cc(C)[nH]c(=O)c1CNC(=O)c1c(C)n([C@H](C)C2CCOCC2)c2ccccc12
inactive: Potency [1] | Potency [2] | activity (max response) [5] 8.24% | Potency [6]

CN1[C@@H]2CC[C@H]1CC(OC(=O)c1cc(Cl)cc(Cl)c1)C2 (stereo not given in full)
inactive: Potency [1] | Potency [2] | activity (max response) [5] -16.8%

C=CCC1(C(C)CC)C(=O)NC(=O)NC1=O (stereo not given)
inactive: Potency [1] | Potency [2] | activity (max response) [5] 0.393%

CCN1CCCC1CNC(=O)C(O)(c1ccccc1)c1ccccc1 (stereo not given)
inactive: Potency [1] | Potency [2] | activity (max response) [5] -3.88%

CC(C(=O)c1ccccc1)N(C)C (stereo not given)
inactive: Potency [1] | Potency [2] | activity (max response) [5] 8.81% | Potency [6]

CCN(CC)CCOC(=O)C(O)(c1ccccc1)c1ccccc1
inactive: Potency [1] | Potency [2] | activity (max response) [5] 1.88% | Potency [6]

Cc1ccc(N=CN(C)C=Nc2ccc(C)cc2C)c(C)c1
inactive: Potency [1] | Potency [2] | activity (max response) [5] 9.45% | Potency [6]

COC(=O)C1=CCCN(C)C1
inactive: Potency [1] | Potency [2] | activity (max response) [5] 1.83% | Potency [6]

CC(C)C(Br)C(=O)NC(N)=O (stereo not given)
inactive: Potency [1] | Potency [2] | activity (max response) [5] -7.38% | Potency [6]

Clc1cccc(N2CCNCC2)c1
inactive: Potency [1] | Potency [2] | activity (max response) [5] 2.07% | Potency [6]

C[C@@H]1CC[C@@]2(OC1)O[C@H]1C[C@H]3[C@@H]4CC=C5C[C@@H](O[C@@H]6O[C@H](CO)[C@@H](O[C@@H]7O[C@@H](C)[C@H](O)[C@@H](O)[C@H]7O)[C@H](O)[C@H]6O[C@@H]6O[C@@H](C)[C@H](O)[C@@H](O)[C@H]6O)CC[C@]5(C)[C@H]4CC[C@]3(C)[C@H]1[C@@H]2C
active: Potency [1] 1.66 µM | Potency [2] 1.66 µM | Potency [5] 3.55 µM | Potency [6] 2.24 µM

COc1ccc2c(c1OC)C(=O)O[C@H]2[C@@H]1c2cc3c(cc2CCN1C)OCO3
inactive: Potency [1] | Potency [2] | activity (max response) [5] 8.92% | Potency [6]

C[C@]12CC[C@H]3[C@@H](CC[C@@]45O[C@@H]4C(O)=C(C#N)C[C@]35C)[C@@H]1CC[C@@H]2O
active: Potency [1] 10.5 µM | Potency [2] 6.61 µM | Potency [6] 28.2 µM
inactive: activity (max response) [5] -12.1%
